According to PubChem BioAssay (NCATS):
Where “and” joins values, the source holds several entries; their conditions need not be identical. Identical values can stand only once. Records with an inconclusive call do not appear. Where a call stands in place of a potency, no number is given. Calls of active or inactive are those of the source. The call rests on the fitted dose curve; in most records, active means well fitted curve in the direction sought with a large enough effect; inconclusive means small, poorly fitted or top-dose-only effect, or another doubt; inactive means no such curve, though single readings can be large; an effect the other way counts as inactive or inconclusive.

Columns and labels:
[1] = qHTS of pediatric cancer cell lines to identify multiple opportunities for drug repurposing: Primary screen for LAN-5 cells (AID 1347100); further: potency means the concentration at half of the fitted maximal effect
Summary of the method: (§1)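 Viability after 48 h compound treatment at 37C, 500-1,000 cells/well, read as ATP luminescence with CellTiter-Glo. Primary screens used 11-point (MIPE, 0.78 nM-46 µM) or 8-point (NPC, 0.59 nM-46 µM) final concentrations; follow-up screens used 11-point dilutions.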

[2] = qHTS of pediatric cancer cell lines to identify multiple opportunities for drug repurposing: Primary screen for BT-12 cells (AID 1347101); further: nearly all actives have a fitted effect of over 25% in size; further: potency means the concentration at half of the fitted maximal effect
Summary of the method: (§2)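 Cells (500-1,000/well) rested 5 h, then received compounds for 48 h; metabolically active cells were measured by CellTiter-Glo luminescence. Final concentrations spanned up to 46 µM (MIPE, 11-point) or 0.59 nM-46 µM (NPC, 8-point) in primary screens, 11-point in follow-ups.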

[3] = qHTS of pediatric cancer cell lines to identify multiple opportunities for drug repurposing: Primary screen for Rh18 cells (AID 1347102); further: nearly all actives have a fitted effect of over 65% in size; further: potency means the concentration at half of the fitted maximal effect
Summary of the method: as §1

[4] = qHTS of pediatric cancer cell lines to identify multiple opportunities for drug repurposing: Primary screen for OHS-50 cells (AID 1347103); further: nearly all actives have a fitted effect of over 40% in size; further: potency means the concentration at half of the fitted maximal effect
Summary of the method: as §2

[5] = qHTS of pediatric cancer cell lines to identify multiple opportunities for drug repurposing: Primary screen for RD cells (AID 1347104); further: nearly all actives have a fitted effect of over 55% in size; further: potency means the concentration at half of the fitted maximal effect
Summary of the method: (§3)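 Cells seeded at 500-1,000 cells/well in growth media, rested 5 hours at 37 degrees C, 5% CO2, then dosed; MIPE compounds at 11-point (from 0.78 nM) and NPC at 8-point (from 0.59 nM) final concentrations. Viability by CellTiter-Glo luminescence after 48 hours.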

[6] = qHTS of pediatric cancer cell lines to identify multiple opportunities for drug repurposing: Primary screen for MG 63 (6-TG R) cells (AID 1347105); further: nearly all actives have a fitted effect of over 50% in size; further: potency means the concentration at half of the fitted maximal effect
Summary of the method: as §3

[7] = qHTS of pediatric cancer cell lines to identify multiple opportunities for drug repurposing: Primary screen for control Hh wild type fibroblast cells (AID 1347106);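 further: series mostly up to about 46 µM; a drop in luminescence marks cytotoxicity and a rise apparent proliferation; nearly all actives have a fitted effect of over 55% in size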
Summary of the method: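 Cells (500-1,000/well) in growth media were settled 5 h at 37 degrees C, then given compounds for 48 h. Viability was read as CellTiter-Glo luminescence. Primary runs used MIPE at 11 points (0.78 nM-46 µM) and NPC at 8 points (0.59 nM-46 µM); follow-ups used 11 points.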

[8] = qHTS of pediatric cancer cell lines to identify multiple opportunities for drug repurposing: Primary screen for Rh30 cells (AID 1347107); further: nearly all actives have a fitted effect of over 75% in size; further: potency means the concentration at half of the fitted maximal effect
Summary of the method: as §1

[9] = qHTS of pediatric cancer cell lines to identify multiple opportunities for drug repurposing: Primary screen for Rh41 cells (AID 1347108); further: nearly all actives have a fitted effect of over 70% in size; further: potency means the concentration at half of the fitted maximal effect
Summary of the method: as §3

[10] = qHTS of pediatric cancer cell lines to identify multiple opportunities for drug repurposing: Confirmatory screen for A673 cells (AID 1347110);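 further: cells exposed to compound for 48 h before the viability read; nearly all actives have a fitted effect of over 65% in size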; further: potency means the concentration at half of the fitted maximal effect
Summary of the method: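 A673 cells seeded at 500-1,000 cells/well, rested 5 h, then dosed; primary MIPE 11-point (0.78 nM to 46 µM), NPC (0.59 nM to 46 µM); confirmatory 11-point. CellTiter-Glo luminescence after 48 h.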

[11] = qHTS of pediatric cancer cell lines to identify multiple opportunities for drug repurposing: Confirmatory screen for BT-12 cells (AID 1347112); further: nearly all actives have a fitted effect of over 55% in size
Summary of the method: as §1

[12] = qHTS of pediatric cancer cell lines to identify multiple opportunities for drug repurposing: Confirmatory screen for DAOY cells (AID 1347114); further: nearly all actives have a fitted effect of over 65% in size
Summary of the method: (§4)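 Viability measured as metabolically active cells via CellTiter-Glo luminescence following 48 hours of compound exposure, 11-point dilutions in confirmatory testing. 500-1,000 cells/well plated 5 hours before dosing; controls were DMSO and 2.3 µM bortezomib.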

[13] = qHTS of pediatric cancer cell lines to identify multiple opportunities for drug repurposing: Confirmatory screen for BT-37 cells (AID 1347117); further: nearly all actives have a fitted effect of over 55% in size
Summary of the method: as §1

[14] = qHTS of pediatric cancer cell lines to identify multiple opportunities for drug repurposing: Confirmatory screen for MG 63 (6-TG R) cells (AID 1347119); further: nearly all actives have a fitted effect of over 55% in size
Summary of the method: as §1

[15] = qHTS of pediatric cancer cell lines to identify multiple opportunities for drug repurposing: Confirmatory screen for control Hh wild type fibroblast cells (AID 1347121); further: nearly all actives have a fitted effect of over 70% in size
Summary of the method: as §1

[16] = qHTS of pediatric cancer cell lines to identify multiple opportunities for drug repurposing: Confirmatory screen for NB1643 cells (AID 1347109); further: nearly all actives have a fitted effect of over 45% in size
Summary of the method: as §1

[17] = qHTS of pediatric cancer cell lines to identify multiple opportunities for drug repurposing: Confirmatory screen for LAN-5 cells (AID 1347113); further: nearly all actives have a fitted effect of over 65% in size
Summary of the method: as §1

[18] = qHTS of pediatric cancer cell lines to identify multiple opportunities for drug repurposing: Confirmatory screen for NB-EBc1 cells (AID 1347115);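 further: cells exposed to compound for 48 h before the viability read; nearly all actives have a fitted effect of over 45% in size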
Summary of the method: as §1

[19] = qHTS of pediatric cancer cell lines to identify multiple opportunities for drug repurposing: Confirmatory screen for SJ-GBM2 cells (AID 1347116); further: nearly all actives have a fitted effect of over 60% in size
Summary of the method: as §4

[20] = qHTS of pediatric cancer cell lines to identify multiple opportunities for drug repurposing: Confirmatory screen for TC32 cells (AID 1347118)
Summary of the method: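 qHTS, TC32, 48 h drug treatment, CellTiter-Glo luminescence as a proxy for metabolically active cells; primary top concentration 46 µM (MIPE 11-pt, NPC 8-pt); confirmatory 11-pt.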

COc1ccc2c(c1)c(CC(=O)OCC(=O)O)c(C)n2C(=O)c1ccc(Cl)cc1
Potency [1]: inactive | Potency [2]: inactive | Potency [3]: inactive | Potency [4]: inactive | Potency [5]: inactive | Potency [6]: inactive | Potency [7]: inactive | Potency [8]: inactive

C[C@]12C=CC(=O)C=C1CC[C@@H]1[C@@H]2C(=O)C[C@@]2(C)[C@H]1CC[C@]2(O)C(=O)CO
Potency [1]: inactive | Potency [2]: inactive | Potency [3]: inactive | Potency [4]: inactive | Potency [5]: inactive | Potency [6]: inactive | Potency [7]: inactive | Potency [8]: inactive

CCCCS(=N)(=O)CCC(N)C(=O)O (stereo not given)
Potency [1]: inactive | Potency [2]: inactive | Potency [3]: inactive | Potency [4]: inactive | Potency [5]: inactive | Potency [6]: inactive | Potency [7]: inactive | Potency [8]: inactive

N[C@@H](Cc1ccc(O)c(O)c1)C(=O)O
Potency [1]: inactive | Potency [2]: inactive | Potency [3]: inactive | Potency [4]: inactive | Potency [5]: inactive | Potency [6]: inactive | Potency [7]: inactive | Potency [8]: inactive

COc1c(N2CCNC(C)C2)c(F)cc2c(=O)c(C(=O)O)cn(C3CC3)c12 (stereo not given)
Potency [1]: inactive | Potency [2]: inactive | Potency [3]: inactive | Potency [4]: inactive | Potency [5]: inactive | Potency [6]: inactive | Potency [7]: inactive | Potency [8]: inactive

CCCN[C@H]1CCc2nc(N)sc2C1
Potency [1]: inactive | Potency [2]: inactive | Potency [3]: inactive | Potency [4]: inactive | Potency [5]: inactive | Potency [6]: inactive | Potency [7]: inactive | Potency [8]: inactive

CCN(CC)CCn1c(=O)c(Cc2ccc(OC)cc2)nc2ccccc21
Potency [1]: inactive | Potency [2]: inactive | Potency [3]: inactive | Potency [4]: inactive | Potency [5]: inactive | Potency [6]: inactive | Potency [7]: inactive | Potency [8]: inactive

NS(=O)(=O)c1cc2c(cc1Cl)NC(C(Cl)Cl)NS2(=O)=O (stereo not given)
Potency [1]: inactive | Potency [2]: inactive | Potency [3]: inactive | Potency [4]: inactive | Potency [5]: inactive | Potency [6]: inactive | Potency [7]: inactive | Potency [8]: inactive | Potency [9]: inactive

C#CCN[C@@H]1CCc2ccccc21
Potency [1]: inactive | Potency [2]: inactive | Potency [3]: inactive | Potency [4]: inactive | Potency [5]: inactive | Potency [6]: inactive | Potency [7]: inactive | Potency [8]: inactive

NC1(c2ccc(-c3nc4ccn5c(=O)[nH]nc5c4cc3-c3ccccc3)cc2)CCC1
Potency [1]: 3.72 µM (active) | Potency [2]: 21.7 µM (active) and 24.6 µM (active) | Potency [3]: 16.8 µM (active) | Potency [4]: 344 nM (active) and 692 nM (active) | Potency [5]: 16.6 µM (active) and 13.3 µM (active) | Potency [6]: 7.43 µM (active) and 13.3 µM (active) | Potency [7]: inactive | Potency [8]: 18.7 µM (active)

CC(C)(Sc1cc(C(C)(C)C)c(O)c(C(C)(C)C)c1)Sc1cc(C(C)(C)C)c(O)c(C(C)(C)C)c1
Potency [1]: inactive | Potency [2]: inactive | Potency [3]: inactive | Potency [4]: inactive | Potency [5]: inactive | Potency [6]: inactive | Potency [7]: inactive | Potency [8]: inactive

CC(N)C12CC3CC(CC(C3)C1)C2 (stereo not given)
Potency [1]: inactive | Potency [2]: inactive | Potency [3]: inactive | Potency [4]: inactive | Potency [5]: inactive | Potency [6]: inactive | Potency [7]: inactive | Potency [8]: inactive | Potency [9]: inactive

CCN(C)C(=O)Oc1cccc([C@H](C)N(C)C)c1
Potency [1]: inactive | Potency [2]: inactive | Potency [3]: inactive | Potency [4]: inactive | Potency [5]: inactive | Potency [6]: inactive | Potency [7]: inactive | Potency [8]: inactive | Potency [9]: inactive

Cc1noc(NS(=O)(=O)c2ccc(N)cc2)c1C
Potency [1]: inactive | Potency [2]: inactive | Potency [3]: inactive | Potency [4]: inactive | Potency [5]: inactive | Potency [6]: inactive | Potency [7]: inactive | Potency [8]: inactive

CCn1cc(C(=O)O)c(=O)c2cc(F)c(N3CCNCC3)nc21
Potency [1]: inactive | Potency [2]: inactive | Potency [3]: inactive | Potency [4]: inactive | Potency [5]: inactive | Potency [6]: inactive | Potency [7]: inactive | Potency [8]: inactive | Potency [9]: inactive

Nc1nc(N)nc(-c2cc(Cl)ccc2Cl)n1
Potency [1]: inactive | Potency [2]: inactive | Potency [3]: inactive | Potency [4]: inactive | Potency [5]: inactive | Potency [6]: inactive | Potency [7]: inactive | Potency [8]: inactive | Potency [9]: inactive | Potency [10]: 26.9 µM (active) | Potency [11]: inactive | Potency [12]: inactive | Potency [13]: inactive | Potency [14]: inactive | Potency [15]: inactive

O=C(O)c1cn(C2CC2)c2cc(N3CCNCC3)c(F)cc2c1=O
Potency [1]: inactive | Potency [2]: inactive | Potency [3]: inactive | Potency [4]: inactive | Potency [5]: inactive | Potency [6]: inactive | Potency [7]: inactive | Potency [8]: inactive | Potency [9]: inactive

CCCCc1oc2ccc(NS(C)(=O)=O)cc2c1C(=O)c1ccc(OCCCN(CCCC)CCCC)cc1
Potency [1]: 11.8 µM (active) and 18.8 µM (active) | Potency [2]: 19.3 µM (active) and 12.3 µM (active) | Potency [3]: 18.7 µM (active) | Potency [4]: 10.9 µM (active) and 15.5 µM (active) | Potency [5]: 18.7 µM (active) and 23.7 µM (active) | Potency [6]: 21.1 µM (active) | Potency [7]: inactive | Potency [9]: 23.5 µM (active)

NC(=O)c1ccc2[nH]ccc2c1
Potency [1]: inactive | Potency [2]: inactive | Potency [3]: inactive | Potency [5]: inactive | Potency [6]: inactive | Potency [7]: inactive

O=C(O)c1cc(=O)[nH]c(=O)[nH]1
Potency [1]: inactive | Potency [2]: inactive | Potency [3]: inactive | Potency [4]: inactive | Potency [5]: inactive | Potency [6]: inactive | Potency [7]: inactive | Potency [8]: inactive | Potency [9]: inactive

Cn1nnc2c(C(N)=O)ncn2c1=O
Potency [1]: inactive | Potency [2]: inactive | Potency [3]: inactive | Potency [4]: inactive | Potency [5]: inactive | Potency [6]: inactive | Potency [7]: inactive | Potency [8]: inactive | Potency [16]: inactive | Potency [10]: inactive | Potency [11]: inactive | Potency [17]: inactive | Potency [12]: inactive | Potency [18]: inactive | Potency [19]: inactive | Potency [13]: inactive | Potency [20]: inactive | Potency [14]: inactive | Potency [15]: inactive
